Source: PubChem BioAssay (NCI)
The panel holds about 83,000 compounds, 20% with a hit somewhere; the sample as a whole holds those more often.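 Testing used 96-well plates and a 48-hour single-concentration exposure. Example: -40 means 40% of the starting cells died.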 A number with no mark means an inactive call. The source made the active and inactive calls. The calls were made as follows: active = growth percent below 10; inactive = the rest.

These compounds were tested on NCI-H23 lung (assay: NCI-60 one-dose screen, 48 h (100 = growth as untreated, 0 = no growth, -100 = all killed)). Conditions: 10 µM.
Compound `Clc1ccc(Nc2ccnc(NCCCNc3ccnc4cc(Cl)ccc34)n2)cc1` has a growth of 45.6%.
In the case of `Oc1[nH]c2cc(Cl)ccc2c1/C=c1/ccc2c(c1)N=C(c1cc(F)cc(F)c1)N=2`, the growth is reported as 28.3%.
`CSc1nn(-c2ccccc2)c2ncnc(Oc3ccccc3)c12` gave a growth of 101%.
`Cc1cc2c(C)c3cc(C)c(N)cc3nc2cc1N` was tested, and the growth was 17.1%.
With `CCOC(=O)C1(CC(C)C)CCOC1=O` (centres undefined) the growth was 102%.
In the case of `COc1ccc(Nc2cc(C)nc(NCCCNc3ccnc4cc(Cl)ccc34)n2)cc1`, the growth is reported as 63.2%.
Work on `CCCCCCCCCCCCCCCC(=O)OC1[C@@H](OC(=O)CCCCCCCCCCCCCCC)[C@@H](C(=O)N[C@@H](CCCCN)C(=O)OC)O[C@H]1n1cnc2c(=O)[nH]c(NC(=O)C(C)C)nc21` (some centres undefined) yielded a growth of 97.8%.
Work on `COc1cc(Nc2ccnc(NCCNc3ccnc4cc(Cl)ccc34)n2)cc(OC)c1` yielded a growth of 38.2%.
For `Cc1cc(Nc2ccc(Cl)cc2)nc(NCCCNc2ccnc3cc(Cl)ccc23)n1`, the growth was 51.2%.
Compound `COc1cc2cc3c(nc2cc1OC)CCN3Cc1ccc(NC(=O)Nc2cc(C(F)(F)F)cc(C(F)(F)F)c2)cc1` has a growth of 77.9%.
`CC(C)=CCc1cc(O)cc2c1OC(C=C(C)C)C1=C2C(=O)C2=C(NCCS2(=O)=O)C1=O` (centres undefined) was tested, and the growth was -48.7% (active).
For `CC(C)=CCc1cc(O)cc2c1OC(C=C(C)C)C1=C2C(=O)C2=C(C1=O)S(=O)(=O)CCN2` (centres undefined), the growth was 28.6%.
In the case of `COc1ccc(Nc2ccnc(NCCNc3ccnc4cc(Cl)ccc34)n2)cc1`, the growth is reported as 48.8%.
`Cc1cc(Cl)nc(N(CCCNc2ccnc3cc(Cl)ccc23)Cc2cccs2)n1` was tested, and the growth was -12.9% (active).
In the case of `COc1cc(Cl)cc(-c2nn(-c3cccc(NC(=O)Nc4cc(C(F)(F)F)cc(C(F)(F)F)c4)c3)cc2-c2ccncc2)c1`, the growth is reported as -6.14% (active).
In the case of `CN(C)CCNC(=O)c1cccn2c(=O)c3cc4ccccc4cc3nc12`, the growth is reported as -3.24% (active).
With `CC12O[C@H](C[C@@H](O)[C@H]1O)n1c3ccccc3c3c4c(c5c6ccccc6n2c5c31)C(=O)N(CCCN)C4=O` the growth was 28.9%.
For `CCCCCCCC(C)NCCO` (centres undefined), the growth was 102%.
`Cc1cc(N(CCCNc2ccnc3cc(Cl)ccc23)Cc2ccc3c(c2)OCO3)nc(N2CCOCC2)n1` was tested, and the growth was 50.9%.
Work on `COc1cc(-c2nnc(-c3c(-c4ccc(F)cc4)nc4ccccn34)o2)cc(OC)c1OC` yielded a growth of 80.8%.
Work on `COc1ccc2c(c1)/C(=C\c1c[nH]c3ccc(OC)cc13)C(=O)N2` yielded a growth of 49.4%.
Compound `NC(=O)CC1(c2ccccc2)CCCCC1` has a growth of 103%.
Compound `COc1ccc(-c2nc3sccn3c2-c2nc3c([nH]2)C(=O)c2ccccc2C3=O)cc1` has a growth of 95.7%.
`Fc1ccc(-c2nnc(-c3c(-c4ccc(F)cc4)nc4ccccn34)o2)cc1` showed a growth of 69%.
`CCN1CCCC1CNC(=O)c1ncc(-c2ccc(C(F)(F)F)cc2)c(NC2CCCCCC2)n1` (centres undefined) was tested, and the growth was 92.5%.
`Cc1ccc(Nc2cc(C)nc(NCCCNc3ccnc4cc(Cl)ccc34)n2)cc1` was tested, and the growth was 17.6%.
For `Cn1c([N+](=O)[O-])cnc1/C=C1\Oc2ccccc2C1=O`, the growth was -18% (active).
`CC12O[C@H](C[C@@H](OC(=O)c3ccccc3)[C@H]1O)n1c3ccccc3c3c4c(c5c6ccccc6n2c5c31)C(=O)NC4=O` gave a growth of 56.9%.
Compound `COc1ccc(-c2nc3ncccn3c2-c2nnc(-c3ccc(F)cc3)o2)cc1` has a growth of 98.2%.
Compound `Nc1ccc2c(c1)C1(CCC2)NC(=O)NC1=O` (centres undefined) has a growth of 103%.
For `COc1cc(OC)cc(-c2cncn2-c2ccc(-c3nc4cc(OC)cc(OC)c4s3)cc2)c1`, the growth was 57.5%.
`Clc1ccc2c(NCCCNc3nccc(Nc4ccc(Br)cc4)n3)ccnc2c1` showed a growth of 46.8%.
Work on `O=C(Nc1cccc(Br)c1)c1cc(=O)[nH]c2ccccc12` yielded a growth of 103%.
`COc1cc(Nc2ccnc(NCCCNc3ccnc4cc(Cl)ccc34)n2)cc(OC)c1` showed a growth of 55.8%.
`CN1CCC(CNc2cc(C3(C(=O)Nc4cc(C(=O)Nc5ccc(Cl)c(C(F)(F)F)c5)ccc4F)CC3)ncn2)CC1` was tested, and the growth was 44%.
`N#Cc1c(C#N)c(SSc2c(C#N)c(C#N)c(N)n2-c2ccccc2)n(-c2ccccc2)c1N` gave a growth of 94.8%.
For `Clc1ccc(Nc2ccnc(NCCNc3ccnc4cc(Cl)ccc34)n2)cc1`, the growth was 47.6%.
For `Cc1cc(N(CCCNc2ccnc3cc(Cl)ccc23)Cc2ccc3c(c2)OCO3)nc(N2CCCCC2)n1`, the growth was 6.38% (active).
With `CCCCN(CCCC)c1cc(C(=O)CCCCCN)c2ccccc2n1` the growth was 94.5%.
